# From PubChem BioAssay (NCI)
# This is part of a sample that, as a whole, favours compounds with a hit. Of some 83,000 tested, about 20% had one in any assay.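 A percent growth of 40 corresponds to 60% growth inhibition; 0 means no net growth; -100 means all cells died. Active threshold: below 10.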 Calls of active or inactive are those of the source.
# System: HL-60(TB) leukemia
# Assay: NCI-60 one-dose screen, 48 h (100 = growth as untreated, 0 = no growth, -100 = all killed)
# Details: 10 µM unless noted
row,Compound,growth
1,COc1cc(NC(=O)Nc2cnc(Nc3ccc(N4CCOCC4)cc3)nc2Oc2ccc(C(F)(F)F)cc2)cc(OC)c1,96.4% (inactive)
2,CNC(=O)c1cc(Oc2ccc3nc(NC(=O)Nc4ccc(F)cc4F)sc3c2)ccn1,98.3% (inactive)
3,COc1ccc(Nc2ncc(C(N)=O)c(NCCCNC(=O)C3CCC3)n2)cc1,46.6% (inactive)
4,ClCC1(Cn2cnc3c(Cl)nc(Cl)nc32)COC1,91.6% (inactive)
5,Cc1c2ccccc2nc2cc3c(cc12)[C@H]1CC[C@]2(C)C(=O)CC[C@H]2[C@@H]1CC3,97.1% (inactive)
6,COc1ccc2c(c1)/C(=C1\S/C(=N/c3nnc(C)s3)NC1=O)C(=O)N2Cc1ccc(Cl)cc1,53.8% (inactive)
7,CC(C)(C)C(=O)Nc1nc2c(s1)CCc1ccn(S(=O)(=O)c3ccccc3)c1-2,70% (inactive)
8,CNC(=O)c1ccccc1Sc1ccc2c(/C=C/c3ccccn3)n[nH]c2c1,12.6% (inactive)
9,CCN(CC)CCN1C(=O)c2cccc3c(/C=C/CN4C(=O)c5cccc6cccc(c56)C4=O)ccc(c23)C1=O,83.4% (inactive)
10,Nc1c(C(=O)Nc2cccc3c2OCCO3)sc2nc3c(cc12)C(=O)CCC3,12.4% (inactive)
11,Cc1ccc2c(n1)C(=O)C(Br)=C(C1CCCC1)C2=O,76.1% (inactive)
12,C=CCOc1ccc(N=NC(C#N)C#N)cc1,0.44% (active)
13,COc1cc(/C=C/C(=O)c2ccc(-n3cc(CN4CCN(c5cc6c(cc5F)c(=O)c(C(=O)O)cn6C5CC5)CC4)nn3)cc2)cc(OC)c1OC,98.8% (inactive)
